One experiment deals with Solute carrier family 2, facilitated glucose transporter member 1 (Homo sapiens) (UniProt P11166). Description: ST_JUDE_LEISH: Cytotoxicity at 2uM final concentration against transgenic Leishmania Mexicana promastigotes LmGLUT1 that are glucose transport deficient and complemented with the human glucose transporter GLUT1. Activity is measured by DNA content using SYBR green in vitro. The experiment is classed as functional.
Sequence of Solute carrier family 2, facilitated glucose transporter member 1 (Homo sapiens) (P11166 whole entry): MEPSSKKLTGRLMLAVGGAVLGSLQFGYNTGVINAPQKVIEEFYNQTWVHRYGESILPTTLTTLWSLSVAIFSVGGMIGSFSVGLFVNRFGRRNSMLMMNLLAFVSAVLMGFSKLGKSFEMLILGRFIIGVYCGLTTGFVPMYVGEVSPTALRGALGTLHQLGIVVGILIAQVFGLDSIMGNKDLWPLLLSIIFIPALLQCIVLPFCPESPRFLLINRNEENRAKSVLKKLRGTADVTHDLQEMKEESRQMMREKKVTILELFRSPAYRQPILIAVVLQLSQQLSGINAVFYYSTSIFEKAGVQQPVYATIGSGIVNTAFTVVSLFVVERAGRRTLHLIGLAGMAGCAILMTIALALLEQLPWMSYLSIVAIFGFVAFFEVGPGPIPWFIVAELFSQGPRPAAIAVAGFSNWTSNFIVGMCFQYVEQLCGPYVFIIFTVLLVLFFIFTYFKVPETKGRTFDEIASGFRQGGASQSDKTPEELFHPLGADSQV
On to `C(=N\Nc1nccc2sc(-c3cccnc3)cc12)/c1cccnc1`, for which the inhibition was found to be 2.11%.

As to `CC(=O)OC[C@H]1O[C@@H](C#Cc2ccccc2)[C@H](OC(C)=O)[C@@H](OC(C)=O)[C@@H]1OC(C)=O`, the inhibition was 1.22%.

For the compound `O=S(=O)(NCCN1CCCC1)c1cccc(-c2ccc(CNCc3ccccc3)cc2)c1`, the inhibition came to 5.11%.

In the case of `CC(C)CCN1CCCN(Cc2ccc(C(=O)Nc3ccc(Cl)cc3)cc2)CC1`, the inhibition came to 11.1%.

In the case of `COc1cccc(OC)c1OCCCON1C(=N)N=C(N)NC1(C)C`, the inhibition came to 1.91%.

`Fc1ccc2[nH]c(-c3ccc(-c4ccc(CNCCc5ccncc5)cc4)s3)nc2c1`: the inhibition came to 5.54%.

As for `CC(C)CNCc1ccc(-c2cccc(CNc3ccc4ncccc4c3)c2)cc1`, the inhibition stood at 4.79%.

Consider `Cc1cccc(Oc2cccc3[nH]nc(N)c23)c1`, for which the inhibition turned out to be 3.75%.

`Cc1nc(-c2cccc(C(F)(F)F)c2)n2nc(Nc3ccc(OCCN4CCCC4)cc3)ncc12`: the inhibition is 76%.

Consider `COc1cccc2cc(C(=O)N[C@@H](CC(C)C)C(=O)NC3CC[C@@H](C)N(C(=O)Nc4ccncc4)CC3=O)oc12` (stereo not given in full), for which the inhibition was found to be 9.49%.

As to `Oc1cccc(Nc2nc(NCC3CCCO3)c3ccccc3n2)c1` (stereo not given), the inhibition was found to be 27%.

In the case of `CC(C)(C)NCCN(Cc1ccc(-c2ccc(C(F)(F)F)cc2)cc1)C(=O)Cn1c(SCc2ccc(F)cc2)nc(=O)c2c1CCC2`, the inhibition worked out at 0.94%.

Consider `O=C(Nc1ccc(OC2CCN(Cc3ccc(F)cc3)C2)c(Cl)c1)c1cccs1` (stereo not given), for which the inhibition amounted to 2.66%.

With `O=C1OC2(CCN(Cc3cccc(-c4ncc[nH]4)c3)CC2)CN1CCNCc1ccccc1`, the inhibition was determined as 1.81%.

For `CN(C)CCOc1ccc(-c2cc(-c3ccnc(N)n3)c(-c3ccc(Cl)c(O)c3)o2)cc1`, the inhibition is 1.34%.

On to `C=CC[C@H](C[C@H](O)[C@H](Cc1ccccc1)NC(=O)c1nn(-c2ccccc2)nc1C)C(=O)NC1CCCCC1`, for which the inhibition was 2.06%.

In the case of `CCCN(CCC)c1nn2c(=O)c(C(=O)N3CCN(Cc4ccccc4)CC3)cnc2s1`, the inhibition was 1.4%.

For the compound `Clc1cccc(CNc2nc(NCCc3c[nH]cn3)nc(NC3CCCCC3)n2)c1`, the inhibition came to 3.76%.

`CC(=O)c1ccc(-c2ccc(C(=O)NCCCCN3CCC(c4ccc5c(c4O)CCCC5)CC3)cc2)cc1`: the inhibition was 3.01%.

For `N#Cc1ccc2c(c1)CCN(CCC1CCC(NC(=O)Nc3ccncc3)CC1)C2` (stereo not given), the inhibition was found to be 5.14%.

As for `NC1=NC(Cc2ccccc2)N(c2ccc(Cl)cc2)C(N)=N1` (stereo not given), the inhibition was 8.89%.

In the case of `O=[N+]([O-])c1cc(/C=N/Nc2nc3nonc3nc2Nc2ccc(F)cc2)c(Cl)cc1Cl`, the inhibition is -0.53%.

Regarding `NC1CCN(CCNCc2cccc(-c3ccc(-c4nc5cc(C(F)(F)F)ccc5[nH]4)cc3)c2)C1` (stereo not given), the inhibition was 2.65%.

Take `CCNc1cc(C(=O)N[C@@H](Cc2ccccc2)[C@H](O)CNCCCc2ccc(OC)cc2)cc(N2CCCC2=O)c1`: the inhibition turned out to be 0.4%.

Consider `COc1ccc2nccc([C@@H](O)CN3CCC(NCc4cc5oc(=O)[nH]c5cc4Cl)CC3)c2c1`, for which the inhibition is -1.1%.

Consider `CN1CCN(S(=O)(=O)c2ccc3nccc(Nc4ccc(Oc5ccccc5)cc4)c3c2)CC1`, for which the inhibition was -3.11%.

As for `COc1ccc2nccc([C@@H](O)CN3CCC(NC(=O)/C=C/c4ccc5ccccc5n4)CC3)c2c1`, the inhibition worked out at 15.2%.

Turning to `COc1ccc(NC(=O)/C=C/c2ccccc2Cl)cc1OCCN1CCC(NCc2ccccc2)CC1`, the inhibition worked out at 3.15%.

Take `CCOc1ccc2ccccc2c1C(=O)Nc1cc(C)nn1-c1nc(C)cc(=O)[nH]1`: the inhibition was 49.6%.

For the compound `COc1ccccc1CN1CCC(CNC(=O)c2cc(-c3cccc(C(F)(F)F)c3)cs2)C1` (stereo not given), the inhibition was 0.96%.

For the compound `O=C(NCCCN1CCC(NC(=O)c2ccc(-c3cccnc3)cc2)CC1)c1ccc(Cl)c(Cl)c1`, the inhibition is 2.51%.

Take `Cc1cc(CN2CCCC(OC(c3ccc(F)cc3)c3ccc(F)cc3)C2)ccc1O` (stereo not given): the inhibition was determined as 9.25%.

For the compound `N=c1c2c(n(Cc3ccccc3)c3c1CCC3)CCCC2`, the inhibition was found to be 26.6%.

`CC(=NNC(S)=NC(c1ccccc1)c1ccccc1)c1ccccn1`: the inhibition amounted to 61%.

As for `N#Cc1cccc(NC(=O)Nc2ccc(-c3cccc(-c4nc5cc(F)ccc5[nH]4)c3)cc2)c1`, the inhibition stood at 3.67%.

With `O=S(=O)(Nc1ccc(CCN2CCC(N3CCCCC3)CC2)cc1)c1cccc(C(F)(F)F)c1`, the inhibition stood at 6.42%.

For `CC1CN(c2cccc3c2nc(-c2cncc(C#N)c2)n3CCNCc2ccccc2)CC(C)O1` (stereo not given), the inhibition stood at 3.09%.

As to `CN(C)c1cc(NC(=O)Nc2ccc(SC(F)(F)F)cc2)c2ccccc2n1`, the inhibition was -0.23%.

In the case of `O=C(/C=C/c1ccc(Cl)c(Cl)c1)NCCCCCN1CCCC(CNC(=O)c2sc3ccccc3c2Cl)C1` (stereo not given), the inhibition is -1.59%.

For the compound `COc1cccc(C(=O)NC(NC(=S)Nc2ccc(OC)cc2[N+](=O)[O-])C(Cl)(Cl)Cl)c1` (stereo not given), the inhibition was -1.36%.

Another experiment deals with Hexose transporter 1 (Plasmodium falciparum) (UniProt O97467). Description: ST_JUDE_LEISH: Cytotoxicity at 2uM final concentration against transgenic Leishmania Mexicana promastigotes LmPfHT that are glucose transport deficient and complemented with the Plasmodium falciparum hexose transporter. Activity is measured by DNA content using SYBR green in vitro. The experiment is classed as functional.
In the case of `C(=N\Nc1nccc2sc(-c3cccnc3)cc12)/c1cccnc1`, the inhibition was 1.38%.

As for `CC(=O)OC[C@H]1O[C@@H](C#Cc2ccccc2)[C@H](OC(C)=O)[C@@H](OC(C)=O)[C@@H]1OC(C)=O`, the inhibition turned out to be 2.07%.

For the compound `O=S(=O)(NCCN1CCCC1)c1cccc(-c2ccc(CNCc3ccccc3)cc2)c1`, the inhibition was 2.05%.

For `CC(C)CCN1CCCN(Cc2ccc(C(=O)Nc3ccc(Cl)cc3)cc2)CC1`, the inhibition stood at 11.3%.

For `COc1cccc(OC)c1OCCCON1C(=N)N=C(N)NC1(C)C`, the inhibition came to 1.49%.

As for `Fc1ccc2[nH]c(-c3ccc(-c4ccc(CNCCc5ccncc5)cc4)s3)nc2c1`, the inhibition was 4.96%.

Regarding `CC(C)CNCc1ccc(-c2cccc(CNc3ccc4ncccc4c3)c2)cc1`, the inhibition was 3.71%.

As to `Cc1cccc(Oc2cccc3[nH]nc(N)c23)c1`, the inhibition amounted to 3.96%.

With `Cc1nc(-c2cccc(C(F)(F)F)c2)n2nc(Nc3ccc(OCCN4CCCC4)cc3)ncc12`, the inhibition is 53.7%.

As for `COc1cccc2cc(C(=O)N[C@@H](CC(C)C)C(=O)NC3CC[C@@H](C)N(C(=O)Nc4ccncc4)CC3=O)oc12` (stereo not given in full), the inhibition turned out to be 4.38%.

For the compound `Oc1cccc(Nc2nc(NCC3CCCO3)c3ccccc3n2)c1` (stereo not given), the inhibition was 24.8%.

As for `CC(C)(C)NCCN(Cc1ccc(-c2ccc(C(F)(F)F)cc2)cc1)C(=O)Cn1c(SCc2ccc(F)cc2)nc(=O)c2c1CCC2`, the inhibition was 1.75%.

`O=C(Nc1ccc(OC2CCN(Cc3ccc(F)cc3)C2)c(Cl)c1)c1cccs1` (stereo not given): the inhibition stood at 2.25%.

As for `O=C1OC2(CCN(Cc3cccc(-c4ncc[nH]4)c3)CC2)CN1CCNCc1ccccc1`, the inhibition is 1.4%.

`CN(C)CCOc1ccc(-c2cc(-c3ccnc(N)n3)c(-c3ccc(Cl)c(O)c3)o2)cc1`: the inhibition amounted to 1.5%.

As for `C=CC[C@H](C[C@H](O)[C@H](Cc1ccccc1)NC(=O)c1nn(-c2ccccc2)nc1C)C(=O)NC1CCCCC1`, the inhibition stood at 2.34%.

Take `CCCN(CCC)c1nn2c(=O)c(C(=O)N3CCN(Cc4ccccc4)CC3)cnc2s1`: the inhibition is 1.87%.

As for `Clc1cccc(CNc2nc(NCCc3c[nH]cn3)nc(NC3CCCCC3)n2)c1`, the inhibition was determined as 3.97%.

For `CC(=O)c1ccc(-c2ccc(C(=O)NCCCCN3CCC(c4ccc5c(c4O)CCCC5)CC3)cc2)cc1`, the inhibition came to 3.4%.

As for `N#Cc1ccc2c(c1)CCN(CCC1CCC(NC(=O)Nc3ccncc3)CC1)C2` (stereo not given), the inhibition was 3.65%.

In the case of `NC1=NC(Cc2ccccc2)N(c2ccc(Cl)cc2)C(N)=N1` (stereo not given), the inhibition was 6.99%.

As to `O=[N+]([O-])c1cc(/C=N/Nc2nc3nonc3nc2Nc2ccc(F)cc2)c(Cl)cc1Cl`, the inhibition is -0.25%.

Turning to `NC1CCN(CCNCc2cccc(-c3ccc(-c4nc5cc(C(F)(F)F)ccc5[nH]4)cc3)c2)C1` (stereo not given), the inhibition was found to be 1.4%.

Turning to `CCNc1cc(C(=O)N[C@@H](Cc2ccccc2)[C@H](O)CNCCCc2ccc(OC)cc2)cc(N2CCCC2=O)c1`, the inhibition worked out at 0.76%.

Take `COc1ccc2nccc([C@@H](O)CN3CCC(NCc4cc5oc(=O)[nH]c5cc4Cl)CC3)c2c1`: the inhibition is -1.56%.

As to `CN1CCN(S(=O)(=O)c2ccc3nccc(Nc4ccc(Oc5ccccc5)cc4)c3c2)CC1`, the inhibition is -1.4%.

For the compound `COc1ccc2nccc([C@@H](O)CN3CCC(NC(=O)/C=C/c4ccc5ccccc5n4)CC3)c2c1`, the inhibition came to 13.2%.

For the compound `COc1ccc(NC(=O)/C=C/c2ccccc2Cl)cc1OCCN1CCC(NCc2ccccc2)CC1`, the inhibition worked out at 2.49%.

As for `CCOc1ccc2ccccc2c1C(=O)Nc1cc(C)nn1-c1nc(C)cc(=O)[nH]1`, the inhibition turned out to be 44.4%.

Consider `COc1ccccc1CN1CCC(CNC(=O)c2cc(-c3cccc(C(F)(F)F)c3)cs2)C1` (stereo not given), for which the inhibition was 1.45%.

Consider `O=C(NCCCN1CCC(NC(=O)c2ccc(-c3cccnc3)cc2)CC1)c1ccc(Cl)c(Cl)c1`, for which the inhibition worked out at 1.38%.

In the case of `Cc1cc(CN2CCCC(OC(c3ccc(F)cc3)c3ccc(F)cc3)C2)ccc1O` (stereo not given), the inhibition turned out to be 4.88%.

For `N=c1c2c(n(Cc3ccccc3)c3c1CCC3)CCCC2`, the inhibition came to 28.1%.

Take `CC(=NNC(S)=NC(c1ccccc1)c1ccccc1)c1ccccn1`: the inhibition was 58.8%.

Consider `N#Cc1cccc(NC(=O)Nc2ccc(-c3cccc(-c4nc5cc(F)ccc5[nH]4)c3)cc2)c1`, for which the inhibition worked out at 1.58%.

As for `O=S(=O)(Nc1ccc(CCN2CCC(N3CCCCC3)CC2)cc1)c1cccc(C(F)(F)F)c1`, the inhibition amounted to 7.5%.

Consider `CC1CN(c2cccc3c2nc(-c2cncc(C#N)c2)n3CCNCc2ccccc2)CC(C)O1` (stereo not given), for which the inhibition was 2.38%.

For `CN(C)c1cc(NC(=O)Nc2ccc(SC(F)(F)F)cc2)c2ccccc2n1`, the inhibition stood at 0.11%.

For `O=C(/C=C/c1ccc(Cl)c(Cl)c1)NCCCCCN1CCCC(CNC(=O)c2sc3ccccc3c2Cl)C1` (stereo not given), the inhibition is -2.38%.

`COc1cccc(C(=O)NC(NC(=S)Nc2ccc(OC)cc2[N+](=O)[O-])C(Cl)(Cl)Cl)c1` (stereo not given): the inhibition turned out to be 0.44%.

One may read the inhibition as the relative decrease from the control value, in per cent.

These data come from ChEMBL document CHEMBL3433997, “St. Jude Leishmania screening dataset” (2016).
